# Bioassay records: PubChem BioAssay, several laboratories
# Only some compounds are listed: those with a hit (about 5.4% of all), similar ones and a draw of the others.
# ALR inh: inhibitors of human sulfhydryl oxidase ALR. purified ALR, DTT oxidation, H2O2 HRP-luminol luminescence. inhibition, % (concentration not given with the values). AID 485317. actives 3.8% (n = 290,000);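 active means mean replicate inhibition above about 79%, with every replicate also reaching it, limit read from the data; inconclusive means only one of the two criteria met; inactive means mean below limit and not every replicate reaching it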
# PHOSPHO1 block: inhibitors of human PHOSPHO1 phosphatase; recombinant PHOSPHO1, absorbance phosphatase assay; actives 1.1% (n = 290,000); inhibition, % at 13.3 µM; Q8TCT1; AID 1565; in the data active means inhibition above about 60%
# APOBEC3G inh: APOBEC3G (human) deaminase inhibition; actives 0.28% (n = 330,000); AID 493012; recombinant A3G, ssDNA deamination FAM/TAMRA fluorescence; inhibition, % at 20 µM;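 active means inhibition of at least 40% at 20 µM, with no more than 30% in the related APOBEC3A deaminase screen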;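 further: plate controls were DMSO wells with A3G for no effect and wells lacking A3G enzyme for full effect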
# Target sequence (Q9HC16 whole entry, looked up): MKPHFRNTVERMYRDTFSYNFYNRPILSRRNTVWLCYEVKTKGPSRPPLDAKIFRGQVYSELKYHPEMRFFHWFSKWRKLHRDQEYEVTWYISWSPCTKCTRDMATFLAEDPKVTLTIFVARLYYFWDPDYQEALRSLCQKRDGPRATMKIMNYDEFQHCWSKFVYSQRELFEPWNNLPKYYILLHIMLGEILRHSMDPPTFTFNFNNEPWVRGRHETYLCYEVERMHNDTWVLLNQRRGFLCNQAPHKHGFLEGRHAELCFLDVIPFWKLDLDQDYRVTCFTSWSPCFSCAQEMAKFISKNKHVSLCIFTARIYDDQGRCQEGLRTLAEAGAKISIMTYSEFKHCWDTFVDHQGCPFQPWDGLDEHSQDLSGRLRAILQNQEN
# APOBEC3A inh: inhibitors of human APOBEC3A DNA deaminase; actives 0.41% (n = 330,000); P31941; recombinant A3A, FAM/TAMRA ssDNA deamination fluorescence; inhibition, % at 20 µM;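 active means at least 40% inhibition at 20 µM here, with at most 30% in a related deaminase screen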;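 further: plate controls were A3A with DMSO for no effect and wells lacking A3A enzyme for full effect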
# Target sequence (P31941 whole entry, looked up): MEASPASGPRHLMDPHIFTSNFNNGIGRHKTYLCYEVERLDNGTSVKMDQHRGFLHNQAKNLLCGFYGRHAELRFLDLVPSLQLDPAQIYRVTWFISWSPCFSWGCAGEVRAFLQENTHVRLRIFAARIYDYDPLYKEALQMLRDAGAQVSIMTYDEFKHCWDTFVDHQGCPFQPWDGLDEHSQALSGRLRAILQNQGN
# rCAG binder: r(CAG) repeat RNA binding | TO-PRO-1 dye displacement fluorescence | inhibition, % at 3 µM | actives 1.3% (n = 370,000);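 active means inhibition above the plate cutoff, the mean of all test compounds on that plate plus 3 SD, cut at about 35% in these data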;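 further: 0% = DMSO alone and 100% = 100 µM mitoxantrone as full dye displacement; higher means more dye released from RNA so lower well fluorescence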
# aDG glyco up: increases alpha dystroglycan glycosylation; Pro5-aDG cells, alpha-DG glycosylation AlphaScreen (IIH6); 0% Pro5, 100% B10-LARGE cell signal; activation, % at 10 µM; actives 0.22% (n = 360,000); AID 624168;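 active means activation of at least 8% versus controls, or a plate z-score of at least 8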;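 further: Pro5 are CHO cells carrying HIG-tagged alpha-DG that lacks glycosylation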
# An asterisk follows results filed as active; u = inconclusive; x = no result shown.
SMILES,ALR inh,PHOSPHO1 block,APOBEC3G inh,APOBEC3A inh,rCAG binder,aDG glyco up
COc1cc(C(=O)N/N=C/c2sc(=O)n(-c3ccccc3)c2Cl)cc(OC)c1OC,2,-5,-1,-1,3,0
CC(C)Cn1c(SCC(N)=O)nnc1-c1cccc(S(=O)(=O)N2CCOCC2)c1,0,x,-2,1,2,0
COc1cccc(-c2csc(NC3OC(=O)c4c3ccc(OC)c4OC)n2)c1 (centres undefined),97*,-57,-6,-2,2,0
C=CCN1C(=O)[C@H](CC(=O)NCc2ccccc2)[C@@]2(C(=O)OCC)CCCC=C12,x,x,x,x,1,x
CCCN(CCC)S(=O)(=O)c1ccc(C(=O)Nc2nnc(-c3cc(OC)cc(OC)c3)o2)cc1,5,5,2,1,x,5.5*
COc1ccc(-c2coc3cc(O)ccc3c2=O)cc1O,77*,32,-8,-1,6,0
COc1ccc(-c2ccc3c(n2)CCCN3S(=O)(=O)c2ccccc2)cc1,x,x,x,x,3,x
COC(=O)C1=C(C(=O)OC)SC(=C2C(=S)C(C)(C)N(C(=O)C(C)C)c3ccccc32)S1,1,80*,6,5,-2,-1
O=C(NC(=O)c1ccccc1)Nc1ccccn1,-2,68*,-2,-9,-4,0
CCCN1C=CC(=C/C=C(\C#N)C(=O)OCC)C=C1,99*,26,-23,-11,x,x
Cc1ccnc(Nc2cccnc2)n1,x,x,x,x,1,0
O=C1OC(c2ccccc2)=CC1=Cc1ccccc1O,x,x,x,x,15,0
CCCCN(C)C(=O)c1cn(C(C)c2ccccc2)nn1 (centres undefined),x,x,x,x,0,x
N#CCCn1cc(C=C(C#N)C#N)c(-c2ccc(Cl)cc2)n1,-1,60*,-6,-2,7,0
CC(C)(C)OC(=O)NCCc1nnc(SCC(=O)Nc2cccc(Cl)c2)o1,0,-1,-4,0,2,0
Cc1csc(Nc2ccccc2C(F)(F)F)n1,1,-13,-7,-5,-4,0
O=C(Nc1ccsc1C(=O)O)c1ccc(Cl)cc1,97*,44,-10,-5,5,0
CCOC(=O)C1(CCOc2ccccc2)CCN(Cc2ccc3nonc3c2)CC1,-3,68*,-6,-2,-6,0
CC(C)(C)c1ccc(NC(=S)NCCc2ccccn2)cc1,98*,34,5,-2,-6,0
CC(C)n1c(/C=C/c2ccccc2)nc2ccccc21,-1,-4,2,-3,-9,0
CC(=O)Nc1nc(COc2ccccc2)cs1,-7,12,-8,3,3,0
COc1ccc(OC)c(S(=O)(=O)N2CCC(C(=O)NCC3COCCO3)CC2)c1 (centres undefined),x,x,x,x,0,x
CCCCC(=O)Nc1nc(C)c(-c2csc(Nc3cc(OC)ccc3OC)n2)s1,-9,70*,-7,-3,26,0
CC1(C)CC(=O)C(C(N)=NC(=O)c2ccc([N+](=O)[O-])cc2)=C(O)C1,89*,-10,-3,5,-1,0
Cc1ccc(C2=CCN(C)C(=O)N2c2ccccc2)cc1,x,x,x,x,4,x
SMILES,ALR inh,PHOSPHO1 block,APOBEC3G inh,APOBEC3A inh,rCAG binder,aDG glyco up
COc1ccc(NC(=O)CSc2nnc(-c3ccccc3C)n2N)cc1OC,50,25,-2,-1,-1,0
COCCn1c(CCC(=O)O)ccc1-c1cccs1,81*,37,-6,-4,1,1
COc1ccc(-c2nc(CSCC(=O)N3CCC(C(N)=O)CC3)c(C)o2)cc1OC,99*,-17,-5,-1,1,0
O=C(CNc1ccc2ccccc2c1)N/N=C/c1ccc(C(=O)O)cc1,67,32,-7,-1,22,1
COC(=O)[C@]12C[C@H](CC(=O)NCCCCc3ccccc3)C(=O)N(Cc3ccc4c(c3)OCO4)C1=C[C@H](COCc1ccccc1)O[C@@H]2C,x,x,x,x,7,x
S=c1[nH]nc(-c2cccc3ccccc23)n1-c1cccnc1,91*,-7,30,-3,2,0
CCOC(=O)Cc1nc(N2CCCN(C(C)=O)CC2)c2c(C)c(C(=O)OCC)sc2n1,x,x,x,x,4,x
CCCCNc1cccc2c1S(=O)(=O)N[C@@H](CC(C)C)CO2,x,x,x,x,2,x
COc1ccc(-c2cn[nH]c2N)cc1OC,99*,5,8,-3,3,0
CCCCCC(=O)Nc1nc(C)c(-c2csc(Nc3ccccc3OC)n2)s1,13,74*,-5,-4,26,1
COc1cc(-c2nnc3sc(Cc4ccccc4)nn23)cc(OC)c1OC,0,70*,-8,-7,1,0
Cc1nc(NCc2ccccn2)c2ccccc2n1,x,31,-1,-1,-2,2
CN(C)CCN1CCN(C(c2cc3ccccc3o2)c2nnnn2C(C)(C)C)CC1 (centres undefined),x,x,x,x,2,0
CCn1nc(NS(=O)(=O)c2ccccc2)c2cc3cc(C)ccc3nc21,81*,37,-3,-1,24,0
CCOc1ccc(N2C(=O)C3Sc4[nH]c(=O)sc4C(/C=C/c4ccccc4)C3C2=O)cc1 (centres undefined),2,-7,-8,-7,57*,0
COc1ccc(CSc2nnc(SCc3ccccc3)s2)cc1,x,x,x,x,0,x
Clc1ccc(-c2nc3ccncc3[nH]2)cc1,99*,50,11,2,2,0
CCC(CNc1cc(OC)cc2cccnc12)NC1CCCCC1 (centres undefined),-72,-85,x,x,3,7.1*
Cc1cc(O)ccc1Nc1nc(-c2cccs2)cs1,88*,28,-1,-2,11,0
COc1cc(/C=C2\C(=N)N3N=C(S(C)(=O)=O)SC3=NC2=O)ccc1OS(=O)(=O)c1ccccc1,91*,23,-1,2,x,x
COc1cc(/C=N/n2cnnc2)ccc1OC(=O)c1ccncc1,98*,-8,-1,19,-3,0
Fc1cccc(Cl)c1CNc1ccc(N2CCCC2)cc1,99*,37,3,-5,10,-1
O=C(CC[C@H]1O[C@@H](n2cnc3c(NC(=O)c4ccccc4)ncnc32)[C@H](O)[C@@H]1O)N[C@@H](CO)Cc1c[nH]c2ccccc12,x,x,x,x,3,0
COc1ccc(C2(CNS(=O)(=O)c3ccccc3)CCOCC2)cc1,-1,64*,3,3,-5,0
Cc1oc(C(=O)Nc2ccc(C(=O)O)cc2)cc1COc1ccccc1,97*,0,-3,-1,12,0
COC(=O)c1cc2c(c3c4ccccc4n(S(=O)(=O)c4ccc(OC)cc4)c13)C(=O)N(C)C2,x,x,x,x,11,x
COc1ccccc1-c1nnc(SCC(=O)N2CCOCC2)n1-c1ccccc1,-10,30,-5,1,-3,0
CCOC(=O)N1CCC(NC(=O)CSCc2nc(-c3ccc(C)cc3)oc2C)CC1,58,30,-5,-6,-8,0
COc1ccccc1C1C(C(=O)c2cc3ccccc3o2)=C(O)C(=O)N1c1cc(C)on1 (centres undefined),11,20,-5,-10,34,-1
N/C(=N\NS(=O)(=O)c1cc(C(F)(F)F)cc(C(F)(F)F)c1)c1ccccn1,85*,16,-10,-6,11,0
